# Only some compounds are listed: those with a hit (about 2.4% of all), similar ones and a draw of the others.
# SmPrx2 inh = Schistosoma Mansoni Peroxiredoxins (Prx2); Schistosoma mansoni peroxiredoxin 2 (Prx2); S. mansoni Prx2 activity coupled to TGR/GSH (TGR is thioredoxin glutathione reductase), NADPH fluorescence loss, qHTS; Potency, µM; 65,000 tested, 0.07% active; AID 448, 2006
#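 Coupled assay in which S. mansoni TGR passes NADPH reducing equivalents via glutathione to Prx2, which reduces H2O2. Compounds were preincubated 15 min at room temperature with 25 nM TGR/50 nM Prx2 mix. Kinetic NADPH fluorescence loss (ex 365/em 450 nm) was monitored.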
# AmpC inh no det = Promiscuous and Specific Inhibitors of AmpC Beta-Lactamase (assay without detergent). AmpC nitrocefin hydrolysis, absorbance 480 nm, no detergent. Potency, µM (series often up to 28.7 µM), for the others: at the highest dose activity change, negative = inhibition. 71,000 tested, 1.8% active; also: % of control where 0% means no effect
# Target sequence (P00811 whole entry, looked up): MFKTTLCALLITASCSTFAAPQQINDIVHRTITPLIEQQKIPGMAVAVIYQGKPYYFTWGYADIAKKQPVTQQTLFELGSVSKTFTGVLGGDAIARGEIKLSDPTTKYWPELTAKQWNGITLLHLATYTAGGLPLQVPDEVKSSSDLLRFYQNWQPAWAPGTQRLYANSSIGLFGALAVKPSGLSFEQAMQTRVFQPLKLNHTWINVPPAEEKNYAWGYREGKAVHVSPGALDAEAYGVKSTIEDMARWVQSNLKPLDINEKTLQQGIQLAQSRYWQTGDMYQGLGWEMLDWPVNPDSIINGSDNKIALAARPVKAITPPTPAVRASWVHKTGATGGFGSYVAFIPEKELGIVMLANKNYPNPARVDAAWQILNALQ
#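 Enzyme, pH 7.0 phosphate. Compound titrations were pre-incubated with AmpC for 15 min at room temperature before nitrocefin (stock 800 uM) addition; product formation was recorded at 480 nm every 20 s for 4 min.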
# LT uptake inh = qHTS Assay for Anthrax Lethal Toxin Internalization | Cells, anthrax lethal toxin internalization, FRET ratio (460/530) | 70,000 tested, 0.67% active | AID 912, 2007 | Potency, µM (series often up to 40 µM), for inactives: at the top dose activity change, negative = inhibition, actives largely listed as inhibitors; also: % is scaled to controls: 0 for no effect and ±100 for the full control effect; nearly all actives have a fitted effect of over 50% in size
# AmpC det inh = Promiscuous and Specific Inhibitors of AmpC Beta-Lactamase (assay with detergent) | P00811 | purified AmpC, nitrocefin hydrolysis with detergent | Potency, µM (top dose mostly 28.7 µM), without a hit: at the highest dose activity change, negative = inhibition | 71,000 tested, 0.09% active | AID 584, 2007; active = well fitted curve in the direction sought with a large enough effect; inconclusive = small, poorly fitted or top-dose-only effect; also: % is scaled to controls: 0 for no effect and ±100 for the full control effect
#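 E. coli AmpC (5.3 nM) in 20 mM phosphate pH 7.0 with 0.01% Triton X-100, preincubated 15 min RT with compound; nitrocefin (2 uL of 800 uM stock) hydrolysis followed by 480 nm absorbance every 20 s over 4 min.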
# * = called active by the depositor; ? = inconclusive; . = no result shown; [ ] = remark or other dose. Unless noted, calls follow the shape of the full dose curve. Potency is read from the fitted curve at half-maximal effect.
SMILES,SmPrx2 inh,AmpC inh no det,LT uptake inh,AmpC det inh
COc1cccc(-c2nc(NCc3ccccc3)c3ccccc3n2)c1,>57,-5.1%,-33.0%,7.5%
Cn1cccc1C(=O)Nc1nc(-c2ccccn2)cs1,>57,-10.8%,-18.0%,-2.2%
CCOC(=O)[C@]1(C(NC(=O)OC)c2cccc(F)c2)CCCC1=O (some centres not stated),.,.,-18.2%[8 µM],.
O=C1C2CC=CCC2C(=O)N1CC1CCCO1 (configuration not stated),>57,-10.6%,-12.5%,-1.6%
O=C(c1cnccn1)N1CCC[C@@]2(CCN(C(c3ccccc3)c3ccccc3)C2)C1,>57,97.3%,0.6%,-1.8%
CCOC(=O)OCC1OC(c2ccccc2)C=CC1Oc1cccc(N(C)C)c1 (configuration not stated),.,.,-7.0%[8 µM],.
O=S(=O)(c1ccc(Oc2ccc(S(=O)(=O)N3CCOCC3)cc2)cc1)N1CCOCC1,.,107.7%,-15.0%,-1.2%
OCC1OC(C#Cc2ccccc2)C=CC1O (configuration not stated),.,.,-6.0%[8 µM],.
O=C(Nc1ccccc1)N1CCCC2(CCN(C(=O)c3ccco3)CC2)C1,>57,2.4%,7.8%,-0.5%
CN(C)c1ccc(-c2ccc3ncnc(N(C)Cc4ccco4)c3c2)cc1,>57,38.3%,10µM*,-2.4%
COCCNc1ncnc2ccc(-c3ccccc3C)cc12,>57,72.7%,-8.8%,6.4%
O=C(O)/C(Cc1ccc([N+](=O)[O-])cc1)=N/O,>57,-3.6%[5.75 µM],4.4%[8 µM],-0.7%[5.75 µM]
COc1cccc(-c2ccc3ncnc(N4CCOCC4)c3c2)c1,>57,?,-29.8%,10µM*
O=c1cc(N2CCCC2)[nH]c(=O)n1-c1ccc(Cl)cc1,>57,-11.7%,-6.9%,-2.7%
COc1cccc(-c2ccc3ncnc(NCc4ccccc4)c3c2)c1,>57,-12.1%,?,3.9%
NC(=NCCCCCCN=C(N)/N=C(\N)Nc1ccc(Cl)cc1)/N=C(\N)Nc1ccc(Cl)cc1,>57,2.51µM*,?,1.3%
CCOC(=O)C1CCCN(c2c(NCCc3ccc(S(N)(=O)=O)cc3)c(=O)c2=O)C1 (configuration not stated),>57,3.98µM*[single pt active],0.2%,12.8%
Cc1nnc2ccc(N3CCN(C)CC3)nn12,.,-7.9%,0.3%,5.1%
CCOC(=O)c1c(NC(=O)c2noc3c2CCCC3)sc2c1CCCC2,>57,5.1%,-6.7%,-1.5%
O=C1c2ccccc2C(Nc2ccc(Cl)cn2)N1c1ccccn1 (configuration not stated),>57,3.98µM*[single pt active],-22.2%,14.8%
CCOC(=O)C1C2C=CC3(CN(c4ccc(Cl)c(F)c4)C(=O)C13)O2 (configuration not stated),>57,2µM*[single pt active],14.4%,9.6%
CN(Cc1ccco1)c1ccnc(-c2ccccc2C(F)(F)F)n1,>57,35.2%,-5.9%,12.4%
O=c1c(-c2cc(F)cc(F)c2)nc2cnc(N3CCOCC3)nc2n1C[C@H]1CCCO1,>57,-9.4%,?,3.5%
CCc1ccc(C2C(C#N)=C(N)SC(N)=C2C#N)s1,>57,-22.1%,10µM*,0.7%
CC1(C)COCN1COC1CCCCC1,>57,0.2%[5.75 µM],-8.7%[8 µM],-1.1%[5.75 µM]
SMILES,SmPrx2 inh,AmpC inh no det,LT uptake inh,AmpC det inh
CN(C)C(=O)c1ccc(-c2cncnc2N2CCNCC2)cc1,>57,-6.0%,-6.7%,9.4%
CCN1CCN(CC(O)COc2ccc(C(C)=O)cc2)CC1 (configuration not stated),>57,3.98µM*[single pt active],-3.8%,14.3%
O=C1C(SCCO)=C(SCCO)C(=O)c2ccccc21,>57,10.5%,3.98µM*,9.9%
CCn1cc(C(=O)NCc2ccc3c(c2)OCO3)c(=O)c2cc(S(=O)(=O)N3CCOCC3)ccc21,>57,99.8%,?,-1.2%
CCOc1ccc2ccccc2c1C(=O)N[C@@H]1C(=O)N2[C@@H]1SC(C)(C)[C@@H]2C(=O)O,>57,0.0316µM*,3.9%[3.58 µM],0.0501µM*
COc1cccc(Cn2c(=O)c(C)nc3cnc(N(C)C)nc32)c1,>57,102.5%,5.7%,-0.8%
O=C(CCCC1=NS(=O)(=O)c2ccccc2N1)N1CCN(c2ccc(Cl)cc2)CC1,>57,3.98µM*[single pt active],?,25.5%
COc1cccc(-c2ccc3ncnc(NCc4ccc(OC)cc4OC)c3c2)c1,>57,7.94µM*,?,12.6µM*
O=C(COC(=O)c1cccc(NC(=O)c2ccco2)c1)c1ccc(Br)cc1,>57,-24.4%,12.6µM*,0.6%
CCn1c2ccccc2c2cc(NC(=O)c3ccco3)ccc21,.,-5.0%,12.6µM*,8.0%
Nc1cccc(-c2nc3ccc(N)cc3s2)c1,>57,3.6%,?,-2.8%
CC(C)C[C@H](NC(=O)[C@@H](O)[C@@H](N)Cc1ccccc1)C(=O)O,>57,-2.6%,?,-1.8%
Cc1cc(C)cc(N(CC(=O)N2CCN(Cc3ccccc3)CC2)S(=O)(=O)c2c(C)noc2C)c1,>57,3.98µM*[single pt active],-1.4%,10.9%
CCn1cc(C(=O)N2CC(C)CC(C)C2)c(=O)c2cc(S(=O)(=O)N(C)C)ccc21 (configuration not stated),>57,68.3%,-13.5%,6.7%
Cc1ccc(-c2nnn(CC(=O)N(c3cccc(F)c3)C(C(=O)NC3CCCC3)c3ccco3)n2)o1 (configuration not stated),>57,12.6µM*,-9.0%,-4.4%
CCN1CCN(Cc2ccc(NC(=O)Nc3ccc(OC)cc3)cc2)CC1,>57,3.98µM*[single pt active],-10.9%,12.6%
CCc1ccc(NC(=O)c2cc(CC(C)C)on2)cc1,>57,3.98µM*[single pt active],-29.1%,12.3%
CCOC(=O)c1cc(-c2ccccc2)n(CC(=O)O)c1C,>57,-5.0%,0.9%,-4.5%
CCOC(=O)C1=C(CS(=O)(=O)c2ccc(F)c(C)c2)NC(=O)NC1c1ccc(O)c(O)c1 (configuration not stated),>57,3.98µM*[single pt active],-7.6%,10.2%
Oc1ccc(CNc2ccccc2)c2cccnc12,15*,12.6µM*[single pt active],5.3%,20.1%
CC(=O)OC[C@@H]1O[C@@H](O/N=C2/C[C@@H](O)[C@@H](O)[C@@H]3[C@@H]4C(=O)N(Cc5ccc6c(c5)OCO6)C(=O)[C@H]4CC[C@@H]23)[C@H](OC(C)=O)[C@H](OC(C)=O)[C@@H]1OC(C)=O,.,.,-6.5%[1.6 µM],.
COc1cc(OC)cc(OCC(O)Cn2ccnc2C)c1 (configuration not stated),>57,17.6%,-9.5%,10.2%
Cc1ccc(Cn2ccc(NC(=O)c3cc(-c4ccc5c(c4)OCO5)on3)n2)cc1,>57,10µM*,0.7%,-2.5%
CCN1CCN(C(=O)N[C@H](C(=O)N[C@@H]2C(=O)N3[C@@H]2SC(C)(C)[C@@H]3C(=O)O)c2ccccc2)C(=O)C1=O,>57,?,-0.8%[3.58 µM],?
COCCNC(=O)C1(C)C=CCN1C(C)=O (configuration not stated),.,-13.2%,6.6%,18.6%
